Measurements from PubChem BioAssay AID485346 (Sanford-Burnham Center for Chemical Genomics, 2010).
The whole screen tested about 330,000 compounds, of which about 10,000 (3%) were called active. The full list was thinned out, with actives kept by preference. Unmarked numbers belong to inactive results.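 Rule for the calls: active = inhibition of at least 50% at 8 µM in the primary screen; inactive = the rest.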

Each compound was assayed against Protein Mdm4 (Homo sapiens) + E3 ubiquitin-protein ligase Mdm2 (Homo sapiens) (UniProt O15151+Q00987) (assay: inhibitors of human Mdm2-MdmX association, primary screen, cell-based, luminescence, split luciferase, SaOS-2, uHTS (AID 485346)). Conditions: SaOS-2 split-luciferase Mdm2/MdmX complementation, at 8 µM, stronger effect = higher value.
Protein Mdm4 (Homo sapiens) + E3 ubiquitin-protein ligase Mdm2 (Homo sapiens), sequence (O15151 whole entry, looked up): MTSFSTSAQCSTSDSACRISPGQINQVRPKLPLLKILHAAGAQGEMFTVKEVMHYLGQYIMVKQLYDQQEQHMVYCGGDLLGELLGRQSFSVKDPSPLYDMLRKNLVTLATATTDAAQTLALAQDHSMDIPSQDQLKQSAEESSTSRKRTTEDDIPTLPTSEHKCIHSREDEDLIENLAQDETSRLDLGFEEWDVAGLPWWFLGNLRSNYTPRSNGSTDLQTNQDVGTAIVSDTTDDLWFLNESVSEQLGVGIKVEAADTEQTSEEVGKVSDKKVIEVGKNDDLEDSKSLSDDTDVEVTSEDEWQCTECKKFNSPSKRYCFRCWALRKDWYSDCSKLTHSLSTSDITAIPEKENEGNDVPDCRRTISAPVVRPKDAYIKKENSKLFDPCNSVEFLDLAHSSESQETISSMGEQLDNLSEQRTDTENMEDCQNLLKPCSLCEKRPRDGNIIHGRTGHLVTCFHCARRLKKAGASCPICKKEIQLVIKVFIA
Protein Mdm4 (Homo sapiens) + E3 ubiquitin-protein ligase Mdm2 (Homo sapiens), sequence (Q00987 whole entry, looked up): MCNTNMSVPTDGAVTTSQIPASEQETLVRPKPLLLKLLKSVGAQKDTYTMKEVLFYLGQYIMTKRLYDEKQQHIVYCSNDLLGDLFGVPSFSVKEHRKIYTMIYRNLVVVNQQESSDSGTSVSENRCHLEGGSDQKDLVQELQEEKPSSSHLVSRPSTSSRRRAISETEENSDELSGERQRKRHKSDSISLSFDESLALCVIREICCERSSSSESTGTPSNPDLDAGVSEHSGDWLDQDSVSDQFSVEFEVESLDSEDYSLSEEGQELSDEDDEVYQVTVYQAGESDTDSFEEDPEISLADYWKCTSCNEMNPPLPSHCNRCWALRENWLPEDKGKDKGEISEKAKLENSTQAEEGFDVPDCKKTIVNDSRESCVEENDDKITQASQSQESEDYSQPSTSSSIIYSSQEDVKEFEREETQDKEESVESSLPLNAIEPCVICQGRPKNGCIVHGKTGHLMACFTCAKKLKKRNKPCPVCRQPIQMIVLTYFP

SMILES	inhibition
COc1ccc(CCNC(=O)COC(=O)c2cnc(Cl)c(Cl)c2)cc1	-24.9%
COC(=O)c1sc(-c2ccc(C(C)(C)C)cc2)cc1NC(=O)/C=C/C(=O)O	59.5% (active)
Nc1cccc(CCc2nc3ccccc3[nH]2)c1	-30.8%
O=c1[nH]cccc1-c1nc2ccccc2n1Cc1ccc(Cl)cc1	-9.95%
CS(=O)(=O)c1ccc2nc(NC(=O)c3ccc(Cl)nc3)sc2c1	20.5%
COc1ccc(/C=C2\SC(=S)N(CCC(=O)Nc3cccc(C(=O)O)c3)C2=O)cc1OC	0.635%
CCCCSc1nnc2c(n1)OC=Nc1ccccc1-2	-25.2%
CC(C)(C)n1nnc(CCc2nnn(C(C)(C)C)n2)n1	13.5%
CCCCN1C(=O)/C(=C/C=C2/C=Cc3ccccc3N2CC)SC1=S	64.7% (active)
O=S(=O)(c1cccs1)N1CCN(CCOc2ccccc2)CC1	14.3%
COc1ccccc1CNC(=O)COC(=O)c1cccs1	-8.99%
CCCN(CCC)C(=S)Nc1cc(C(=O)OC)ccc1C(=O)OC	9.38%
Cc1cc(C)n(CC(O)COc2ccc(C(C)(C)C)cc2)n1 (centres undefined)	0.107%
CC[C@@]1(C(=O)OC)N[C@H](CN(C)C(C)=O)[C@@H]2C(=O)N(C)C(=O)[C@@H]21	-30.9%
CCOC(=O)c1ccc(NC(=O)c2c(N)n(C)c(=O)[nH]c2=O)cc1	5.07%
CCOC(=O)NC(=O)C(=CNc1cccc(OC)c1)C(=O)NC(=O)OCC	9.28%
Cc1n[nH]c(C)c1S(=O)(=O)N1CCCC(C(=O)Nc2ccc(Br)cc2)C1 (centres undefined)	18.8%
Cc1ccc(OCC(=O)Nc2ccc(NC(=O)c3cccs3)cc2)c(C)c1	13.5%
CN(C)/C=C/c1c(C#N)c(=O)ncn1Cc1ccccc1	13.9%
COC1=CCC2([N+](=O)[O-])CN(CC(=O)O)CC1([N+](=O)[O-])C2 (centres undefined)	4.95%
COc1ccc(/C=C(/CC(=O)Nc2ccc(C)cc2)c2nc3ccccc3s2)cc1	-25.3%
CN(c1ccc2nc3ccccc3c(=O)n2n1)C1CCCCC1	90.5% (active)
COc1ccc(-c2sc3ccccc3c2-c2ccc(OCCN3CCOCC3)cc2)cc1	28.3%

SMILES	inhibition
Cc1cccc(NS(=O)(=O)c2ccc(-c3cnc(C4CC4)o3)cc2)c1	65.1% (active)
N#Cc1c(N)nc2c(c1N)CC(C(F)(F)F)O2 (centres undefined)	9.73%
COc1ccc(CCN(C)C(=O)C23CC4CC(CC(Cl)(C4)C2)C3)cc1OC	27.9%
Cc1ccc(CN2CCC(N3CCC(C(=O)NCC4CCCO4)CC3)CC2)o1 (centres undefined)	1.75%
Cc1cc(-c2csc(N)n2)c(C)n1-c1ccccc1	9.07%
Cc1ccc(S(=O)(=O)NCCC(=O)OCC(=O)N(C)c2ccccc2)cc1	-1.91%
Cc1ccc(NN=Nc2nc3c([nH]2)c(=O)n(C)c(=O)n3C)cc1	-16.4%
O=C(Nc1cccnc1)c1ccc(Cl)c([N+](=O)[O-])c1	-11.2%
CN(C)c1ccc(/C=C/C(=O)c2ccc(O)cc2)cc1[N+](=O)[O-]	11.6%
COc1ccc(C2C(C#N)=C(/N=C/N3CCOCC3)OC3=C2C(=O)CC(C)(C)C3)cc1OC (centres undefined)	-7.65%
CCCc1ccc(OCCNC(=O)c2ccco2)cc1	-4.69%
Oc1ccc(Br)cc1/C=N/Nc1ccccn1	84.7% (active)
CCc1cccc(NC(=O)CCC(=O)O)c1	3.13%
O=[N+]([O-])/C=C/c1ccc2c(ccn2Cc2ccccc2)c1	95.5% (active)
Oc1ccc(/C=N/Nc2ccc(C(F)(F)F)cn2)cc1O	-9.44%
COc1cc(OC)cc(C(=O)NC2CCN(C(=O)N3c4ccccc4Sc4ccccc43)CC2)c1	9.25%
Cc1ccc(CS(=O)(=O)c2ncc(Cl)c(C(=O)Nc3nnc(C)s3)n2)cc1	99.7% (active)
COC(=O)C1=CN(C)C=C(C(=O)OC)C1c1ccc(Cl)cc1Cl	67.5% (active)
C/C(=N\Nc1ccc([N+](=O)[O-])cc1)c1ccc(-n2nncc2C(C)(C)C)cc1	22.2%
Cc1ccccc1C(=O)N1CCN(c2ccc(NC(=O)c3cccs3)cc2)CC1	53.9% (active)
CC(C)[C@@H]1COC(c2cccc(C3=N[C@H](C(C)C)CO3)c2)=N1	-13.9%
CC(C)NC(=O)N1CCN(c2ccncc2S(=O)(=O)N2CCCCC2)CC1	14.5%
COc1cc(NC(=O)c2[nH]cnc2C(N)=O)cc(C(=O)Nc2cccc(C(F)(F)F)c2)c1	97.2% (active)

SMILES	inhibition
COc1cc(NS(=O)(=O)c2ccc3ccccc3c2)c2ncccc2c1	94.8% (active)
COc1ccc(CNc2nnnn2C)cc1	-2.21%
CCCCNc1c(-c2ccc(OC)c(Sc3ccc(OC)cc3)c2)nc2ccc(Cl)cn12	41.1%
CCc1nc2sc(C(=O)O)c(N)c2c2c1CCCC2	-3.57%
COC(=O)C[n+]1cccc2ccccc21	6.08%
CN1CCN(CC#CCC2(O)c3ccccc3-c3ccccc32)CC1	16.2%
Cc1csc(NC(=O)C2CCN(S(=O)(=O)c3ccccc3)CC2)n1	-1.69%
COc1ccc(O)c(C(=O)c2cnc3c(c2)c(-c2ccc(F)cc2)c(C#N)c(=O)n3C)c1	12.9%
Cc1c(NC(=O)CN(C)CC(=O)Nc2ccc(F)c(F)c2F)c(=O)n(-c2ccccc2)n1C	7.46%
COc1cccc(CNCCc2c[nH]c3ccccc23)c1OCc1ccccc1F	92.8% (active)
CC(C)(C)[C@H]1C=C(C(=O)NCc2ccccc2)O[C@@H](OCc2ccc(CO)cc2)C1	29.5%
COc1cccc(-c2cccc(NC(=O)C3CCN(C4CCC4)CC3)c2)c1	-1.08%
Cc1ccc(CN2CCN(/N=C/c3cccnc3)CC2)c(C)c1	-1.63%
O=C(CCCCCN1C(=O)c2cccc3cccc(c23)C1=O)NCc1ccco1	2.52%
CCn1cc(C(=O)N[C@@H](C)C(=O)NCCO)c(=O)c2cc3c(cc21)OCO3	-4.24%
Cc1cccc(C(=O)Nc2ccccc2-c2nnn(CC(=O)Nc3ccc4c(c3)OCCO4)n2)c1	15.2%
Cc1cc(C)c(NC(=O)C[N+](C)(C)CC(O)COc2cccc3ccccc23)c(C)c1 (centres undefined)	12.6%
O=C(CNC(=O)c1ccccc1F)OCC(=O)c1c[nH]c2ccccc12	6.82%
CN(CC1CCCO1)S(=O)(=O)c1ccc(C(=O)Nc2ccc(F)cc2)cc1 (centres undefined)	14.6%
COc1ccccc1CN(C)C(=O)C1(c2ccc(Cl)cc2)CC1	14.8%
CCN(CC(=O)Nc1ccccc1C(=O)NC1CC1)Cc1cccs1	30.2%
COc1ccc(C#Cc2c(-c3ccc(OC)cc3)oc3ccc(-c4ccc5c(c4)OCO5)cc23)cc1	-2.23%
CC(C)c1ccc(-c2noc(C3CCCN(S(C)(=O)=O)C3)n2)cc1 (centres undefined)	2.01%

SMILES	inhibition
Cc1cccc(NC(=O)Nc2cccc(Oc3c(F)c(F)c(F)c(F)c3F)c2)c1	74.3% (active)
COc1ccc([C@@H]2[C@@H]3C(=O)N(C(C)(C)C)C(=O)[C@@H]3[C@]3(Cc4ccccc4)C(=O)N(c4cccc(Br)c4)C(=O)N23)cc1	37.8%
C[C@H](CO)N1C[C@H](C)[C@@H](CN(C)S(=O)(=O)c2ccc(F)cc2)Oc2ccc(NC(=O)CCC(F)(F)F)cc2C1=O	-5.06%
COC(=O)c1sc(SC)c(S(=O)(=O)C(C)C)c1N/N=C(\C#N)S(=O)(=O)c1ccccn1	9.73%
Cc1ccc(C(=O)O)cc1S(=O)(=O)NCC1CCCO1 (centres undefined)	-63.3%
CC(=O)c1ccc(S(=O)(=O)N2CCN(c3nc4c(C)c(C)ccc4cc3C#N)CC2)cc1	32.9%
Cc1ccc(C)c(CN2CCC(CNC(=O)Nc3ccc(C)c(F)c3)CC2)c1	42.6%
Cc1ccc(NS(=O)(=O)c2ccc3c(c2)n(C)c(=O)c(=O)n3C)c(C)c1	-12.6%
COc1ccc(NC(=O)c2ccco2)cc1NC(=O)c1ccc(C#N)cc1F	5.85%
COc1ccc(-c2c(NC(=O)c3ccco3)oc3ccc(Cl)cc3c2=O)cc1	-18.1%
Cc1c(Cl)c([N+](=O)[O-])nn1Cc1ccc(C(=O)N/N=C\c2cc(Cl)ccc2O)o1	68.9% (active)
CS(=O)(=O)N(CC(O)Cn1c2ccccc2c2ccccc21)c1cccc2ccccc12 (centres undefined)	64.1% (active)
O=C(CNC(=O)c1ccccc1Br)NNC(=O)c1cccs1	4.78%
Cc1cc(=O)oc2cc(OCC3CC(c4ccccc4Cl)=NO3)ccc12 (centres undefined)	63.9% (active)
COC(=O)C1CCN(C(=O)NC2CC(=O)N(c3ccc4c(c3)OCCO4)C2)CC1 (centres undefined)	-29.9%
CCn1c(SCC(=O)Nc2cc(C)ccc2C)nnc1-c1cnccn1	-18.6%
COc1ccc(N(C)C(=O)CCS(=O)(=O)c2cccc3nsnc23)cc1	-8.48%
CCN([C@H](CO)C(C)C)S(=O)(=O)c1ccccc1Br	33.9%
Cc1ccc(NC(=O)CC2C(=O)N(Cc3ccccc3)C(=S)N2NC(=O)c2cccc(F)c2)c(C)c1 (centres undefined)	6.53%
O=C(CSc1nc2ccccc2[nH]1)Nc1nc(-c2ccccc2)c(-c2ccccc2)o1	13.9%
